Experimental findings from PubChem BioAssay (EPA / NIEHS) are described below.

For experiment [1], the target named is Transcription factor E2F1 (Homo sapiens) (UniProt Q01094). Briefly: ATG_E2F_CIS: Attagene CIS-FACTORIAL HepG2 Assay for human E2F Transcription Factor 1 (AID 2282935). The note with it: HepG2 Attagene cis-reporter, E2F reporter RNA transcripts; actives raise or lower the signal. The procedure, abridged: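 Cis-element reporter mRNA induction in transiently transfected HepG2, 24 h exposure. Activity fitted in both directions relative to DMSO negative control.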
Sequence of Transcription factor E2F1 (Homo sapiens) (Q01094 whole entry, looked up): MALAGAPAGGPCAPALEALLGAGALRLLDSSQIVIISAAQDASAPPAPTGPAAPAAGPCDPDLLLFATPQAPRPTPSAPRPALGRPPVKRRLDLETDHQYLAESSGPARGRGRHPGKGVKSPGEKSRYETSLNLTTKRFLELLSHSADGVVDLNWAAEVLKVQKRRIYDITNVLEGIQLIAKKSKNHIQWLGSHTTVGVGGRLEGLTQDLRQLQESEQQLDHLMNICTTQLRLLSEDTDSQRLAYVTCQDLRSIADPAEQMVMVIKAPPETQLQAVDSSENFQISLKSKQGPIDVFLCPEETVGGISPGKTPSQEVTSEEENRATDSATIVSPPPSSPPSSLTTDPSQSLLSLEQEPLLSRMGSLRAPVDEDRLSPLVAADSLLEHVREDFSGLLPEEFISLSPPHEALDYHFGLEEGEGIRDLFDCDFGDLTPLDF

Experiment [2] in a line: ATG_E_Box_CIS: Attagene CIS-FACTORIAL HepG2 Assay for human Enhancer Box (E-box) (AID 2282936). To be noted: HepG2 E-box cis-reporter transcription, actives raise or lower the signal. The procedure, abridged:
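Cells: HepG2 (human liver), transient MRTU transfection. Exposure 24 h. RNA → oligo(dT) RT → PCR → 6-FAM label → HpaI → CE. Activity fitted both directions relative to DMSO.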

A short description of experiment [3]: ATG_M_61_CIS: Attagene CIS-FACTORIAL HepG2 Assay for M61 Transcription Factor (Internal Marker) (AID 2282937). To be noted: HepG2 Attagene CIS-FACTORIAL M61 internal marker reporter; actives raise or lower the signal. The procedure, abridged:
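Multiplexed reporter mRNA assay, HepG2 human hepatoma cells, 24 h treatment. Signal: FAM-labelled, HpaI-digested RT-PCR fragments by CE. Fit: bidirectional, baseline DMSO.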

The nature of experiment [4]: ATG_EGR_CIS: Attagene CIS-FACTORIAL HepG2 Assay for human Early Growth Response 1 (EGR1) (AID 2282938). To be noted: HepG2 Attagene CIS-FACTORIAL EGR reporter mRNA; actives raise or lower the signal. The method in brief:
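Multiplexed cis-reporter system in human hepatoma HepG2 cells, transiently transfected. Cells are dosed for 24 h; reporter transcripts are amplified, fluorescently tagged and sized by capillary electrophoresis, with DMSO as negative control.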

The nature of experiment [5]: ATG_M_19_CIS: Attagene CIS-FACTORIAL HepG2 Assay for M19 Transcription Factor (Internal Marker) (AID 2282939). To be noted: HepG2 Attagene CIS-FACTORIAL M19 internal marker reporter; actives raise or lower the signal. The method in brief:
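Internal marker readout, fitted in both directions against DMSO, from HepG2 cells carrying transfected cis-element reporter constructs; RT-PCR and capillary electrophoresis of reporter mRNA after 24 h exposure.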

The nature of experiment [6]: ATG_ERE_CIS: Attagene CIS-FACTORIAL HepG2 Assay for Estrogen Response Element (ERE) (AID 2282940). To be noted: HepG2 ERE cis-reporter, Attagene RNA transcript; actives raise or lower the signal. The method in brief:
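After 24 h compound treatment, RNA from transfected HepG2 cells was reverse-transcribed, reporter cDNA PCR-amplified, FAM-labelled, HpaI-cut and resolved by capillary electrophoresis. ERE-driven cis reporter transcripts reflect endogenous factors; gain or loss scored against DMSO.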

A short description of experiment [7]: ATG_Ets_CIS: Attagene CIS-FACTORIAL HepG2 Assay for human Erythroblast Transformation Specific (ETS) (AID 2282941). To be noted: HepG2 ETS cis-reporter transcription, actives raise or lower the signal. The procedure, abridged: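 Steps: transfect HepG2 with multiple reporter units; treat compound 24 h; isolate RNA, DNase-treat, reverse-transcribe; PCR-amplify, label with 6-FAM, digest with HpaI; separate by capillary electrophoresis. Activity fitted both directions versus DMSO.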

The target in experiment [8] is Hepatocyte nuclear factor 3-beta (Homo sapiens) (UniProt Q9Y261). Briefly: ATG_FoxA2_CIS: Attagene CIS-FACTORIAL HepG2 Assay for human Forkhead box A2 (FOXA2) (AID 2282942). The note with it: HepG2 cis-reporter transcription factor activity, 24 h; actives raise or lower the signal. The procedure, abridged:
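Multiplexed cis-element reporter assay in transiently transfected HepG2. Twenty-four hours post-dosing, RNA was reverse-transcribed, amplified, FAM-labelled, HpaI-digested and separated by CE. Activity gain or loss relative to DMSO.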

Experiment [9] in a line: ATG_FoxO_CIS: Attagene CIS-FACTORIAL HepG2 Assay for human Forkhead box O (FoxO) (AID 2282943). The note with it: HepG2 Attagene cis-reporter, FoxO element, mRNA; actives raise or lower the signal. The method in brief: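 Endogenous transcription factor activity read from multiplexed cis-promoter reporter transcripts in transiently transfected HepG2, 24 h after dosing. Reporter RNA measured via RT-PCR plus capillary electrophoresis of FAM-labeled products; gain or loss relative to DMSO.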

Experiment [10] is described as follows: ATG_GATA_CIS: Attagene CIS-FACTORIAL HepG2 Assay for human GATA Binding Protein (AID 2282944). The note with it: HepG2 GATA cis-element reporter, Attagene multiplex mRNA; actives raise or lower the signal. The procedure, abridged: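 Reporter transcripts from a GATA cis-regulated unit, among multiplexed reporters in transfected HepG2 cells, were measured by RT-PCR with capillary electrophoresis after 24 h dosing. Induction or loss scored relative to DMSO.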

Structures are written as SMILES. Active and inactive are the calls of the source. How the source made its calls: active means hit-call score of the fitted dose curve at least 0.9, where 1 is the maximum; inactive means score below 0.9.

Sequence of Hepatocyte nuclear factor 3-beta (Homo sapiens) (Q9Y261 whole entry, looked up): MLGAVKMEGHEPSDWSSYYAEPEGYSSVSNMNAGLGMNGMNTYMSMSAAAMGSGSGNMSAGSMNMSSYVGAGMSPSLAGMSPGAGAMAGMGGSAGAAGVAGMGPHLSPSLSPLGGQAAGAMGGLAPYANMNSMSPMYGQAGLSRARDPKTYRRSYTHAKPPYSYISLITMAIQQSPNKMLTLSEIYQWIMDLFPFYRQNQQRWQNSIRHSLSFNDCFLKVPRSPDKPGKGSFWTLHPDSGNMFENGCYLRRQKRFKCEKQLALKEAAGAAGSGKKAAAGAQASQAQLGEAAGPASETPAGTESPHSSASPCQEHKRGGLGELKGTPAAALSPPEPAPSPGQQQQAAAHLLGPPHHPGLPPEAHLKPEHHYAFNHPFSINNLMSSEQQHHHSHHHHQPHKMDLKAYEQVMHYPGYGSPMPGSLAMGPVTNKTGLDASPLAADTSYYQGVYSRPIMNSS

For the molecule `CC(C)OC(=O)c1ccccc1`, the molecule was called inactive in experiment [1], in experiment [2], in [3], in experiment [4], in experiment [5] and in [6]. Besides, the outcome in experiment [7], in experiment [8], in experiment [9] and in experiment [10] was inactive.
As for `C=CC(C)(O)CC/C=C(\C)CC` (stereo not given), the outcome in experiment [1], in experiment [2], in experiment [3], in [4], in experiment [5] and in experiment [6] was inactive. The molecule was called inactive in [7], in experiment [8], in experiment [9] and in experiment [10].
In the case of `CC(C)CC(=O)OCc1ccccc1`, the outcome in [1], in experiment [2], in experiment [3], in [4], in [5] and in experiment [6] was inactive. For the same molecule, the result in experiment [7], in experiment [8], in [9] and in experiment [10] was inactive.
For `CC(Cl)COP(=O)(OCC(C)Cl)OCC(C)Cl` (stereo not given), the molecule was called inactive in experiment [1], in experiment [2], in experiment [3], in experiment [4], in [5] and in experiment [6]. Besides, the result in experiment [7], in experiment [8], in experiment [9] and in experiment [10] was inactive.
For the molecule `Oc1ccccc1Cc1ccccc1O`, the result in [1], in experiment [2], in [3], in experiment [5], in experiment [7] and in experiment [8] was inactive. Further, the molecule was classed as inactive in experiment [9] and in [10]. Moreover, the results for the AC50 in experiment [4] and in experiment [6] were 72.5 µM (active) and 27.7 µM (active), respectively.
For `Oc1ccc(-c2ccccc2)c(Cl)c1`, the molecule was classed as inactive in experiment [1], in experiment [2], in experiment [3], in [5], in [7] and in experiment [8]. Besides, the molecule was classed as inactive in [9] and in experiment [10]. For the same molecule, the AC50 (in general, the midpoint of the concentration-response curve, whichever way the signal moves) is 53.9 µM (active) in experiment [4] and 9.09 µM (active) in experiment [6].
`CCCCCCOc1ccc(N)cc1`: the outcome in experiment [1], in experiment [2], in experiment [3], in experiment [4], in [5] and in experiment [6] was inactive. In addition, the molecule was called inactive in experiment [7], in [8], in experiment [9] and in [10].
For the molecule `Nc1ccc(O)c([N+](=O)[O-])c1`, the call in experiment [1], in experiment [2], in experiment [3], in experiment [4], in [5] and in experiment [6] was inactive. Also, the outcome in experiment [7], in experiment [8], in [9] and in experiment [10] was inactive.
On to `CC1(C)CCC[C@]2(C)[C@H]3CC(=O)O[C@]3(C)CC[C@@H]12`, for which the outcome in [1], in [2], in experiment [3], in experiment [4], in [5] and in experiment [6] was inactive. For the same molecule, the outcome in experiment [7], in experiment [8], in experiment [9] and in [10] was inactive.
Regarding `CCCCCCC=O`, the result in experiment [1], in experiment [2], in [3], in [4], in [5] and in [7] was inactive. The call in experiment [8], in [9] and in [10] was inactive. Besides, the AC50 in [6] was 26.7 µM (active).
In the case of `CCCCCCCCCC(C)=O`, the call in experiment [1], in [2], in experiment [3], in experiment [4], in experiment [5] and in experiment [6] was inactive. Besides, the molecule was called inactive in [7], in [8], in experiment [9] and in [10].
Take `CC(C)COC(=O)CC(C(=O)OCC(C)C)S(=O)(=O)O` (stereo not given): the molecule was classed as inactive in [1], in experiment [2], in [3], in experiment [4], in [5] and in experiment [6]. For the same molecule, the call in [7], in experiment [8], in experiment [9] and in experiment [10] was inactive.
`C=C(C)C(=O)OCCCCCCCCCCCC`: the result in experiment [1], in [2], in experiment [3], in experiment [4], in experiment [5] and in experiment [6] was inactive. For the same molecule, the call in [7], in [8], in [9] and in [10] was inactive.
As for `C=C(C)[C@@H]1CC=C(C)CC1`, the molecule was classed as inactive in experiment [1], in experiment [2], in experiment [3], in [4], in [5] and in [6]. For the same molecule, the outcome in experiment [7], in experiment [8], in [9] and in experiment [10] was inactive.
`CCCCCC[C@@H](O)C/C=C\CCCCCCCC(=O)OCC(O)CO` (stereo not given in full): the AC50 in experiment [1] was 133 µM (active); in [4], 151 µM (active); in experiment [7], 178 µM (active); in experiment [9] it was 178 µM (active); in [10], 128 µM (active). The outcome in experiment [2], in experiment [3], in experiment [5], in experiment [6] and in experiment [8] was inactive.
Turning to `Cc1cccc(C(C)(C)C)c1O`, the call in experiment [1], in experiment [2], in experiment [3], in experiment [4], in experiment [5] and in [6] was inactive. In addition, the outcome in [7], in [8], in experiment [9] and in experiment [10] was inactive.
With `C=CC(=O)NCOCCCC`, the molecule was called inactive in experiment [1], in experiment [2], in [3], in experiment [4], in experiment [5] and in [6]. Besides, the outcome in experiment [7], in experiment [8], in experiment [9] and in [10] was inactive.
As to `CC=CC(=O)OCC(C)C`, the molecule was classed as inactive in experiment [1], in experiment [2], in [3], in experiment [4], in experiment [5] and in experiment [6]. Besides, the result in experiment [7], in experiment [8], in experiment [9] and in experiment [10] was inactive.
Turning to `Cc1cc(C)c(C=O)c(C)c1`, the molecule was classed as inactive in experiment [1], in [2], in [3], in experiment [4], in experiment [5] and in experiment [6]. Besides, the outcome in [7], in [8], in [9] and in experiment [10] was inactive.
`Nc1ccc(C(=O)OCCCOC(=O)c2ccc(N)cc2)cc1`: the molecule was classed as inactive in [1], in experiment [2], in [3], in [4], in experiment [5] and in experiment [6]. In addition, the molecule was called inactive in [7], in experiment [8], in experiment [9] and in experiment [10].
`Fc1ccc(Br)cc1`: the molecule was classed as inactive in experiment [1], in experiment [2], in [3], in experiment [4], in experiment [5] and in experiment [7]. The outcome in [8], in experiment [9] and in [10] was inactive. In addition, the concentration at half-maximal activity (AC50) in experiment [6] is 21.1 µM (active).
For `CC12CCC(CC1)C(C)(C)O2`, the call in experiment [1], in experiment [2], in experiment [3], in [4], in [5] and in experiment [6] was inactive. Further, the call in experiment [7], in [8], in experiment [9] and in experiment [10] was inactive.
As for `C=Cc1cccc(C)c1`, the outcome in experiment [1], in [2], in experiment [3], in experiment [4], in experiment [5] and in experiment [6] was inactive. Also, the call in [7], in experiment [8], in experiment [9] and in experiment [10] was inactive.
For `CC1(C)C(=O)N(CO)C(=O)N1CO`, the call in [1], in experiment [2], in experiment [3], in experiment [4], in [5] and in experiment [6] was inactive. Also, the call in [7], in experiment [8], in experiment [9] and in experiment [10] was inactive.
On to `CCCCCCCCCCCC(C)=O`, for which the call in [1], in experiment [2], in experiment [3], in experiment [4], in experiment [5] and in [8] was inactive. Besides, in [10], the outcome was inactive. Besides, the AC50 was 1.3 µM (active) in experiment [6], 160 µM (active) in experiment [7] and 171 µM (active) in [9].
